Measurements reported in PubChem BioAssay AID1159580 (chemical genetic matrix, 2015).
Values joined by “and” are separate entries in the source; they are usually repeats but may differ in a detail not shown here. Equal values may be shown once. About 2,000 (36%) of roughly 5,500 compounds were called active. Inconclusive results (about 18%) are left out. No stated cut-off is given here; in the data, active means normalized growth mostly below about 0.91 (no sharp cut-off); inconclusive means no clear call, values can overlap the other calls; inactive means mostly above about 0.92. The list shows a part of the results.

Assay: chemical genetic growth profiling, strain panel (AID 1159580);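 further: tested at 20 µM; growth read once vehicle control cultures reached saturation at 30 °C; 1 = growth at the plate median or of vehicle wells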
Conditions: S. cerevisiae deletion strains, growth OD

Measured: normalized growth

CCOC(=O)NNc1nncc2ccccc12
inactive: locus YAL013W, strain DEP1, stronger effect = lower value 0.992 | locus YAL021C, strain ccr4, stronger effect = lower value 1 | locus YAL026C, strain drs2, stronger effect = lower value 1.03 | locus YAL030W, strain snc1, stronger effect = lower value 1.02 | locus YBL061C, strain skt5, stronger effect = lower value 1.01 | locus YBR009C, strain hhf1, stronger effect = lower value 0.973 | locus YBR021W, strain FUR4, stronger effect = lower value 0.964 | locus YBR023C, strain chs3, stronger effect = lower value 1.02 | locus YBR171W, strain sec66, stronger effect = lower value 1.01 | locus YBR229C, strain ROT2, stronger effect = lower value 0.991 | locus YBR231C, strain swc5, stronger effect = lower value 0.993 | locus YBR279W, strain paf1, stronger effect = lower value 1.02 | locus YCL011C, strain gbp2, stronger effect = lower value 1.04 | locus YCL016C, strain dcc1, stronger effect = lower value 1.03 | locus YCL029C, strain bik1, stronger effect = lower value 0.97 | locus YCL061C, strain MRC1, stronger effect = lower value 0.994 | locus YCL069W, strain vba3, stronger effect = lower value 1.02 | locus YCR088W, strain abp1, stronger effect = lower value 1.01 | locus YDL005C, strain med2, stronger effect = lower value 1.03 | locus YDL035C, strain GPR1, stronger effect = lower value 0.978 | locus YDL040C, strain nat1, stronger effect = lower value 0.996 | locus YDL074C, strain BRE1, stronger effect = lower value 1.01 | locus YDL101C, strain DUN1, stronger effect = lower value 0.991 | locus YDL134C, strain PPH21, stronger effect = lower value 0.979 | locus YDL185W, strain tfp1, stronger effect = lower value 0.983 | locus YDL192W, strain arf1, stronger effect = lower value 0.98 | locus YDR001C, strain nth1, stronger effect = lower value 1.01 | locus YDR069C, strain doa4, stronger effect = lower value 0.985 | locus YDR101C, strain arx1, stronger effect = lower value 0.993 | locus YDR137W, strain rgp1, stronger effect = lower value 1.03 | locus YDR150W, strain NUM1, stronger effect = lower value 1 | locus YDR159W, strain sac3, stronger effect = lower value 0.94 | locus YDR162C, strain NBP2, stronger effect = lower value 0.987 | locus YDR195W, strain ref2 0.981 | locus YDR297W, strain sur2, stronger effect = lower value 1 | locus YDR318W, strain mcm21, stronger effect = lower value 0.974 | locus YDR334W, strain swr1, stronger effect = lower value 1.03 | locus YDR335W, strain msn5, stronger effect = lower value 1.01 | locus YDR388W, stronger effect = lower value 0.973 | locus YDR392W, strain spt3, stronger effect = lower value 0.998 | locus YDR502C, strain sam2, stronger effect = lower value 0.969 | locus YEL003W, strain gim4, stronger effect = lower value 0.998 | locus YEL037C, strain rad23, stronger effect = lower value 1.02 | locus YEL061C, strain CIN8 (second series), stronger effect = lower value 1 | locus YEL061C, strain CIN8, stronger effect = lower value 1 | locus YER015W, strain faa2, stronger effect = lower value 1.01 | locus YER016W, strain bim1, stronger effect = lower value 1.02 | locus YER110C, stronger effect = lower value 0.972 | locus YER111C, strain swi4, stronger effect = lower value 1.01 | locus YER155C, strain BEM2 (second series), stronger effect = lower value 1 | locus YER155C, strain BEM2, stronger effect = lower value 0.99 | locus YER167W, strain BCK2, stronger effect = lower value 0.989 | locus YFR010W, strain ubp6, stronger effect = lower value 0.979 | locus YGL078C, strain dbp3, stronger effect = lower value 0.98 | locus YGL086W, strain mad1, stronger effect = lower value 0.995 | locus YGL167C, strain pmr1, stronger effect = lower value 1 | locus YGL173C, strain kem1, stronger effect = lower value 0.972 | locus YGL227W, strain vid30, stronger effect = lower value 1.02 | locus YGL240W, strain doc1, stronger effect = lower value 0.998 | locus YGL248W, strain PDE1, stronger effect = lower value 1 | locus YGL253W, strain hxk2, stronger effect = lower value 1.02 | locus YGR135W, strain pre9, stronger effect = lower value 0.97 | locus YGR229C, strain SMI1, stronger effect = lower value 0.984 | locus YGR252W, strain gcn5, stronger effect = lower value 0.962 | locus YHR013C, strain ard1, stronger effect = lower value 1.02 | locus YHR027C, strain rpn1, stronger effect = lower value 0.993 | locus YHR030C, strain SLT2, stronger effect = lower value 0.99 and 0.966 | locus YHR079C, strain IRE1 (second series), stronger effect = lower value 0.983 | locus YHR079C, strain IRE1, stronger effect = lower value 0.982 | locus YHR094C, strain hxt1, stronger effect = lower value 0.973 | locus YHR129C, strain ARP1, stronger effect = lower value 0.999 | locus YHR142W, strain chs7, stronger effect = lower value 1.04 | locus YHR200W, strain rpn10, stronger effect = lower value 0.981 | locus YIL066C, strain RNR3, stronger effect = lower value 0.987 | locus YIL073C, strain SPO22, stronger effect = lower value 0.913 | locus YIL125W, strain kgd1, stronger effect = lower value 0.987 | locus YIR030C, strain dcg1, stronger effect = lower value 0.977 | locus YJL092W, strain hpr5, stronger effect = lower value 1.01 | locus YJL095W, strain BCK1 (second series), stronger effect = lower value 1.02 | locus YJL095W, strain BCK1, stronger effect = lower value 1.04 and 0.976 | locus YJL115W, strain asf1, stronger effect = lower value 1.03 | locus YJL129C, strain trk1, stronger effect = lower value 1.02 | locus YJL134W, strain LCB3, stronger effect = lower value 0.994 | locus YJL154C, strain vps35, stronger effect = lower value 1.01 | locus YJL164C, strain tpk1, stronger effect = lower value 0.993 | locus YJL166W, strain qcr8, stronger effect = lower value 0.983 | locus YJL168C, strain set2, stronger effect = lower value 0.981 | locus YJL187C, strain SWE1 (second series), stronger effect = lower value 1 | locus YJL187C, strain SWE1, stronger effect = lower value 1.02 | locus YJR043C, strain POL32, stronger effect = lower value 0.952
